Source: PubChem BioAssay AID1117319 (Southern Research Institute, 2015)
Several values for one entry are separate records, joined by “and”; a condition that tells them apart may be missing. Identical values can stand only once. About 1,500 (0.58%) of roughly 260,000 compounds were called active. Not shown: some 5% with an inconclusive outcome.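 How the source made its calls: active means inhibition above a set limit at one or more doses, reproduced on every date tested; inconclusive means results disagree between test dates, or hit never tested in dose response; inactive means the rest.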 A selection follows. Results with a measured potency or affinity are listed apart.

Each compound was assayed against Virion infectivity factor (Human immunodeficiency virus type 1 group M subtype B (isolate BH10)) + Virion infectivity factor (Human immunodeficiency virus type 1 group M subtype B (isolate BRU/LAI)) + Virion infectivity factor (Human immunodeficiency virus type 1 group M subtype B (isolate PCV12)) + Virion infectivity factor (Human immunodeficiency virus type 1 group M subtype B (isolate HXB2)) + DNA dC->dU-editing enzyme APOBEC-3G (Homo sapiens) (UniProt P69720+P69721+P69722+P69723+Q9HC16) (assay: HIV-1 Vif–A3G interaction blockers – biochemical, TR-FRET, GST-Vif 1-94, biotin-A3G peptide, dose response retest, primary screen (AID 1117319;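 further: Vif residues 1-94 fused to GST binding biotinylated APOBEC3G peptide 110-148; 0% = full assay without inhibitor and 100% = GST in place of GST-Vif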)). Conditions: TR-FRET GST-Vif / biotin-A3G peptide binding; stronger effect = higher value.

inhibition, inactive:
COc1ccc2c(CC(=O)NNC(=O)c3cccs3)coc2c1 5.01%
CCCC(C(=O)NC(C)(C)C)N(Cc1ccccc1)C(=O)c1snc(C(N)=O)c1N (stereo not drawn) 3.36%
Cc1nn(Cc2ccc(Cl)cc2Cl)c(C)c1NC(=O)c1nn(C)cc1Cl -2.6%
O=C(CCc1ccccc1)Nc1ccc(NS(=O)(=O)c2ccccc2)cc1 0.68%
Cc1c[n+]([O-])cc(C)c1[N+](=O)[O-] -3.91%
O=C(CCN1CCN(CCO)CC1)Nc1ccc(OCc2ccccc2)cc1 -0.21%
CC1(C)CC(=O)C2=C(C1)NCN(Cc1ccccc1)C2 0.39%
c1cc2c(cc1CN1CCOCC1)OCO2 11.3%
O=C(OCC(=O)N1CCCC1)c1c2c(nc3ccccc13)CCCCC2 -4.27%
C[C@@H]1ON(C)[C@H]2C[C@H]3c4[nH]c5ccccc5c4CCN3C[C@@H]12 -1.4%
NNC(=O)C1C(O)CCC2CN3CCc4c([nH]c5ccccc45)C3CC21 (stereo not drawn) -9.7%
Cc1ccnc(NS(=O)(=O)c2cc([N+](=O)[O-])ccc2C)c1 -2.19%
O=c1/c(=C/c2ccco2)sc2n1CN(c1cccc(Br)c1)CN=2 32.9%
Brc1cccc(-c2nnco2)c1 -2.5%
COc1ccc(/C=C2\N=C(c3ccccc3Cl)NC2=O)cc1 3.99%
Cc1ccc(C2=N/C(=C\c3ccc(F)cc3)C(=O)N2)cc1 -3.34%
O=C(CCc1nc2ccccc2c(=O)[nH]1)OCc1ccc(-c2ccccc2)cc1 -13.5%
CCc1ccc2c(c1)C(=O)CCC2 -0.54%
O=C(CN1CCCCC1)NCCNC(=O)CN1CCCCC1 -5.6%
Cc1ccc2c(c1)c1c3n2CCN(C(=O)C2CC2)C3CCC1 (stereo not drawn) 14.1%
Cc1ccc2c(c1)c1c3n2CCN(C(=O)CN2CCN(C)CC2)C3CCC1 (stereo not drawn) -1.2%
COC(=O)c1ccc2c(c1)SC1=C(CCCC1=O)N2 20.1%
CNCc1ccccc1OCc1ccc(F)cc1 -4.9%
CCC(C)[C@@H](C(=O)Nc1ccc(OC)c(OC)c1)N1Cc2ccccc2C1=O (stereo partly drawn) 3.88%
CC(C(=O)Nc1ccc2c(c1)OCCO2)N1Cc2ccccc2C1=O (stereo not drawn) 7.84%
N#CC(C(N)=O)=C1CCC2(CC1)OCCCCO2 3.27%
N#C/C(C(N)=O)=C1/CCc2ccccc2N1 -2.65%
Cc1noc(C)c1S(=O)(=O)Nc1ccc2c(c1)C(=O)N([C@@H](C)CO)C[C@@H](C)[C@@H](CN(C)CC1CCCCC1)OCCCC[C@@H](C)O2 2.32%
C[C@@H]1CCCCO[C@H](CN(C)Cc2ccc(C(F)(F)F)cc2)[C@@H](C)CN([C@H](C)CO)C(=O)c2cc(NS(=O)(=O)c3cn(C)cn3)ccc2O1 -0.57%
CCOC(=O)c1c(C)nc(C)c(C(=O)OCC)c1-c1cccc(N)c1 -1.65%
CC(C)n1c(SCC(=O)Nc2nc3ccccc3s2)nc2c1c(=O)n(C)c(=O)n2C 10.6%
NS(=O)(=O)c1cc(Br)c2c(c1)S(=O)(=O)NCN2 -0.53%
CCOC(=O)N1CCC(N(CCN(C)C)C(=S)Nc2cccc(Cl)c2C)CC1 -1.98%
Cc1ccc(N2NC(=O)/C(=C/c3ccc(-c4ccc(Cl)c(C(=O)O)c4)o3)C2=O)cc1 0.99%
O=C1NN(c2ccccc2)C(=O)/C1=C/c1ccc(-c2ccc(Cl)c(C(=O)O)c2)o1 -2.97%
CCOc1ccc2[nH]c(=O)c(CN(CCO)C(=O)c3ccc(OC)c(OC)c3)cc2c1 -0.38%
CCN(C(=O)COC(=O)c1cnc(C)cn1)c1c(N)n(Cc2ccccc2)c(=O)[nH]c1=O 2.12%
COc1c(O)cc2oc(-c3ccc(O)cc3)cc(=O)c2c1O 19.4%
O=c1cc(-c2ccc(O)c(O)c2)oc2cc(O)cc(O)c12 15.6%
O=c1cc(-c2ccc(O)c(O)c2)oc2ccc3ccccc3c12 10.7%
O=c1cc(-c2ccc(O)cc2)oc2cc(O[C@@H]3O[C@H](CO)[C@@H](O)[C@H](O)[C@H]3O[C@@H]3OC[C@](O)(CO)[C@H]3O)cc(O)c12 6.15%
COc1ccc(CNC(=O)CCC(=O)N2CCN(S(=O)(=O)c3cc([N+](=O)[O-])ccc3C)CC2)cc1 -6.42%
CN(C)c1ncc(/C=C2/C(=O)NC(=S)N(C3CCCCC3)C2=O)cn1 1.75%
CCOc1ccc(CCNS(=O)(=O)c2ccc3c(c2)oc(=O)n3C)cc1OCC 13.6%
c1ccc(CN2CCc3[nH]c4ccccc4c3C2)cc1 -5.69%
CC(C)CC(=O)N1CCN(C(=O)c2cccc(F)c2)CC1 -7.36%
COc1ccc(OCC(O)CN(C)C(=O)/C=C/c2cccc([N+](=O)[O-])c2)cc1 (stereo not drawn) -4.1%
O=c1oc(/C=C/c2ccccc2)nc2sc3c(c12)CCC3 70.5%
COc1ccc(/C=C/c2nc3sc4c(c3c(=O)o2)CCC4)cc1 -1.87%
CCc1ccccc1OCC(=O)OCC(=O)N1CC(=O)Nc2ccccc21 -5.84%
CS(=O)(=O)N(CC(=O)NCc1ccc2c(c1)OCO2)C1CCCCC1 -13.6%
CCN(CC)c1ccc(/C=N/N2CCOCC2)c(O)c1 -1.22%
Oc1cccc(/C=N/N2CCCCC2)c1O -5.32%
CCN(CC)c1ccc(/C=N/N2C(=O)c3ccccc3C2=O)c(O)c1 19.7%
Oc1ccccc1C=NN1CCCCCC1 -3.73%
COc1cccc(/C=N/N2CCOCC2)c1O 2.44%
O=C1c2ccccc2C(=O)N1/N=C/c1ccc(O)c(O)c1 29.1%
CCC(=O)C1CCCN(C(=O)CCc2nnc(C3(c4ccc(Cl)cc4)CCC3)o2)C1 (stereo not drawn) 8.39%
CCC(C)(C(=O)NC1CCCC1)N(C(=O)c1ccccn1)c1ccc(C)cc1 (stereo not drawn) 5.82%
CC(=O)Nc1cccc(C(=O)OCC(=O)NNC(=O)c2cccs2)c1 -1.93%
Cc1ccc(C2(C)NC(=O)N(CC(=O)Nc3nc(-c4ccccn4)cs3)C2=O)cc1 (stereo not drawn) 0.48%
COc1ccccc1OCC(=O)NCC(C)NC(=O)COc1ccccc1OC (stereo not drawn) 5.26%
COc1ccc(-c2cn(-c3ccc(C)cc3)c(=O)n2CC(=O)Nc2cccc(F)c2)cc1 7.83%
CCOc1cccc2sc(N(CCCN(C)C)C(=O)Cc3ccccc3)nc12 3.08%
CCc1c(C)sc(NC(=O)OC)c1C(=O)N1CCOCC1 -5.04%
CCc1c(C)sc(NC(=O)OC)c1C(N)=O -10.3%
OC(COCc1ccccc1)CN1CCCC1 (stereo not drawn) 1.73%
COc1ccc2oc(C(=O)c3ccccc3)c(NC(=O)CN3CCN(C)CC3)c2c1 1.78% and 5.75%
